sPLA2-III inh = Blocks human group III sPLA2 activity; QFRET BODIPY PC-A2 liposome hydrolysis, fluorescence; Q9NZ20; AID 743126; hit rate 0.56% among 370,000; inhibition, % at 12.2 µM;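 active means inhibition above mean plus 3 SD of compounds lying within the high and low control bounds, cut at about 19% in these data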;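 further: 0% = median of test compound wells and 100% = no enzyme DMSO wells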
Target sequence (Q9NZ20 whole entry, looked up): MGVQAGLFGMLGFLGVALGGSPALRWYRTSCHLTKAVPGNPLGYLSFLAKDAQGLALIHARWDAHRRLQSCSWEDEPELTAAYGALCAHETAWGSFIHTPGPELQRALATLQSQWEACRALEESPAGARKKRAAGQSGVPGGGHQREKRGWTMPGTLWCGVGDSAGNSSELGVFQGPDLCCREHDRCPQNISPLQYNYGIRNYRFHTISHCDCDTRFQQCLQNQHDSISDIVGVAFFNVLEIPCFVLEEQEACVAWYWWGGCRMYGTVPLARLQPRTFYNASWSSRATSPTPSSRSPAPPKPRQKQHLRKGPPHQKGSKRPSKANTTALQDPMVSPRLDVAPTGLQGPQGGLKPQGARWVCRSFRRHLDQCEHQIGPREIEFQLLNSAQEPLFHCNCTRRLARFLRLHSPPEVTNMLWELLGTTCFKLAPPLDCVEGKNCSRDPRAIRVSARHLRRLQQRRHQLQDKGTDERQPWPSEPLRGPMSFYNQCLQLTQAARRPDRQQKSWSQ
Mot1-301 SUMO = blocks SUMOylation pathway, rescuing yeast Mot1-301 growth; AID 2716; S. cerevisiae Mot1-301 growth rescue, ATP luminescence, 38.5C; percent above DMSO median, 100 means doubled; hit rate 1% among 320,000; growth rescue, % at 18.8 µM;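 active means every valid replicate shows activation above 250% relative to neutral control wells; inactive means the rest, any valid replicate at or below 250%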;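 further: OY570 slx delta 5 strain wells were the positive control but not used for scaling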
SKN-1 inh = blocks SKN-1 activity in C. elegans; AID 624304; C. elegans VP596 Pgst-4::GFP/RFP ratio, acrylamide-induced, 24 h; hit rate 0.49% among 360,000; inhibition, % at 21.8 µM;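 active means interference check ratio from 0.5 to 1.5 plus GFP to RFP signal ratio inhibition reaching or exceeding a fixed threshold, cut at about 30% in these data, passing the limit was not always enough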
Efflux pump mplx = antifungal efflux pump inhibition, Nile Red retention | S. cerevisiae Candida pump triplex | inhibition, % at 10 µM | hit rate 0.44% among 330,000;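 active means plate passing quality check with inhibition over a set limit, or well fluorescence over plate mean plus 4 SD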;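 further: Nile Red retained in pooled yeast measured as flow cytometry median fluorescence; 0% = buffer negative control and 100% = Enniatin B positive control; higher means more Nile Red kept so more efflux inhibition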
Yeast Mot1 SUMO = yeast SUMO pathway inhibition in dose response; shares compounds with Mot1-301 SUMO; S. cerevisiae Mot1-301 galactose growth, ATP luminescence, 24 h; -100 = growth of slx-deleted rescue strain; growth activity, percent, % at 42 µM; 2,300 tested, under 10 active; AID 493004;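 active means Signal drops as the depositor expects, and the fitted half-maximal dose is no more than ten times the top valid tested dose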;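 further: more negative values mean stronger growth rescue toward the control strain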
* marks the source's active call; other numbers are inactive results. Most compounds without a hit are left out; they make up all but 2.2% or so of the library.

Screening O=C(NC1CCCCC1)N(Cc1cc2cc3c(cc2[nH]c1=O)OCCO3)C1CCCCC1 returned sPLA2-III inh 3.2, Mot1-301 SUMO 828.0*, SKN-1 inh -3.2, Efflux pump mplx 0.9 and Yeast Mot1 SUMO 0.3.
`CN(C)C(CNC(=O)CNC(=O)c1ccc(Br)cc1)c1ccccc1` (centres undefined) gave sPLA2-III inh 1.2, Mot1-301 SUMO 598.6*, SKN-1 inh 0.6, Efflux pump mplx 0.0 and Yeast Mot1 SUMO 0.3.
O=S(=O)(Cc1ccccc1)N1CCN(c2ncccn2)CC1 was read as sPLA2-III inh 2.0, Mot1-301 SUMO 398.8*, SKN-1 inh 2.0, Efflux pump mplx 0.0 and Yeast Mot1 SUMO -0.1.
Screening COC(=O)c1c(C)[nH]c(C(=O)OCc2csc(CC(=O)Nc3ccccc3C)n2)c1C returned sPLA2-III inh -22.3, Mot1-301 SUMO 7.4, SKN-1 inh 7.5 and Efflux pump mplx 0.1.
O=c1c2ccccc2c(=O)n(-c2ccccc2)n1-c1ccccc1 was read as sPLA2-III inh 9.8 and SKN-1 inh -0.2.
For O=C(c1cccnc1)N1CCCC(Nc2ccc(F)cc2)C1 (centres undefined) the results were sPLA2-III inh 11.3, Mot1-301 SUMO 595.3*, SKN-1 inh -3.6, Efflux pump mplx 0.0 and Yeast Mot1 SUMO -0.5.
Screening CCCCN(C)c1c(C)nc2ccc(C(=O)N(CC)CCN(C)C)cn12 returned sPLA2-III inh 0.9 and SKN-1 inh 3.6.
For CC(C)(C)Cc1c(-c2ccc(Cl)cc2)nc2c(Cl)cc(C(F)(F)F)cn12 the results were sPLA2-III inh 12.6 and SKN-1 inh -7.6.
Screening O=c1c2ccccc2c2ccccc2c(=O)n1-c1ccccc1 returned sPLA2-III inh -3.2, Mot1-301 SUMO 413.3*, SKN-1 inh 6.2, Efflux pump mplx -0.1 and Yeast Mot1 SUMO -0.1.
`CCc1cccc(C)c1NC(=O)CSc1nnc(-c2cc3cc(Br)ccc3o2)n1CC` gave sPLA2-III inh -1.8, Mot1-301 SUMO active, SKN-1 inh 23.8, Efflux pump mplx 0.1 and Yeast Mot1 SUMO 0.3.
CCCCc1c(-c2ccccc2OC)ncn1C(C)c1ccccc1 (centres undefined) was read as sPLA2-III inh -8.9.
COC(=O)c1ccc(-c2cc(CC3(C(=O)OC)CCN(C(=O)OC(C)(C)C)CC3)on2)cc1 was read as sPLA2-III inh 2.8, Mot1-301 SUMO -10.7, SKN-1 inh -1.3 and Efflux pump mplx 0.2.
For OCCN1CN=C(Nc2nc3ccccc3o2)NC1 the results were sPLA2-III inh 0.0, Mot1-301 SUMO active, SKN-1 inh 20.8, Efflux pump mplx -0.2 and Yeast Mot1 SUMO 0.4.
`COCCNC(=O)NC(=O)CSc1nc(C)c(C)c(C)n1` gave sPLA2-III inh -1.7, Mot1-301 SUMO 494.4*, SKN-1 inh 2.1, Efflux pump mplx -0.1 and Yeast Mot1 SUMO 0.6.
Screening Cc1cc2c(c(=O)o1)[C@@]1(C(=O)N(C)c3ccccc31)C1=C(CC3(CCCCC3)OC1=O)O2 returned sPLA2-III inh 3.2.
CCc1cccc(C)c1NC(=S)NCc1ccccc1 was read as sPLA2-III inh 14.4, Mot1-301 SUMO -13.8, SKN-1 inh -8.0 and Efflux pump mplx -0.1.
Screening COc1ccc2[nH]c(C(=O)N/N=C/c3ccccc3OC)cc2c1 returned sPLA2-III inh 0.3, Mot1-301 SUMO 502.9*, SKN-1 inh 7.7, Efflux pump mplx -0.2 and Yeast Mot1 SUMO 0.5.
For Cc1sc(NC(=O)c2ccc(F)cc2)c(CN2CCCCCC2)c1C the results were sPLA2-III inh -4.1, Mot1-301 SUMO 497.1*, SKN-1 inh 15.7, Efflux pump mplx -0.2 and Yeast Mot1 SUMO 0.6.
Screening Cc1cccc(-n2c(Cc3ccccc3)n[nH]c2=S)c1 returned sPLA2-III inh 12.0, Mot1-301 SUMO 26.3, SKN-1 inh 3.4 and Efflux pump mplx 0.0.
Cc1ccc(N2CC(C(=O)N(C)CC(=O)Nc3ccc(Cl)c(C(F)(F)F)c3)CC2=O)cc1 (centres undefined) was read as sPLA2-III inh -2.0, Mot1-301 SUMO -21.1, SKN-1 inh 7.8 and Efflux pump mplx -0.1.
`COC(=O)C1=C(C)N(Cc2ccccc2)C(=S)N[C@H]1c1cccc(F)c1` gave sPLA2-III inh -0.1, Mot1-301 SUMO 584.4*, SKN-1 inh 2.9, Efflux pump mplx 0.0 and Yeast Mot1 SUMO 0.6.
`COc1cccc(C2=NOC(C(=O)N3CCN(Cc4ccccc4)CC3)C2)c1OC` (centres undefined) gave sPLA2-III inh -6.9, Mot1-301 SUMO -3.7, SKN-1 inh 11.3 and Efflux pump mplx 0.1.
O=C1C=C(c2ccc(F)cc2OCc2ccccc2)C[C@@H](c2ccc(Cl)cc2)C1 was read as sPLA2-III inh 4.8, Mot1-301 SUMO -13.6, SKN-1 inh -4.4 and Efflux pump mplx 0.1.
CCOc1ccccc1/C=N/NC(=O)c1nnn(-c2nonc2N)c1CN1CCCC1 was read as sPLA2-III inh 7.0, Mot1-301 SUMO 11.4, SKN-1 inh 0.7 and Efflux pump mplx 0.1.
Screening COc1ccc(-c2cc(CC3(C(=O)O)CCN(C(=O)OC(C)(C)C)CC3)on2)c(OC)c1 returned sPLA2-III inh -7.2, Mot1-301 SUMO 380.7*, SKN-1 inh 6.9, Efflux pump mplx -0.2 and Yeast Mot1 SUMO 0.5.
`CCN1CCN(CC(=O)N2N=CCC2c2ccccc2)CC1` (centres undefined) gave sPLA2-III inh 3.4, Mot1-301 SUMO 805.3*, SKN-1 inh -8.7, Efflux pump mplx -0.2 and Yeast Mot1 SUMO 0.0.
`COc1ccc(NS(=O)(=O)c2ccc(OCC(=O)N3CCOCC3)cc2)cc1Cl` gave sPLA2-III inh 13.3, Mot1-301 SUMO active, SKN-1 inh 5.8, Efflux pump mplx 0.6 and Yeast Mot1 SUMO 0.5.
O=C(O)C1C2CCCCC2=C2CCCCC2C1C(=O)c1ccccc1 (centres undefined) was read as sPLA2-III inh -3.5, Mot1-301 SUMO 394.1*, SKN-1 inh 3.0, Efflux pump mplx 0.2 and Yeast Mot1 SUMO -0.3.
COc1ccc(CCN(C)CCCC(C#N)(c2ccc(OC)c(OC)c2)C(C)C)cc1OC (centres undefined) was read as sPLA2-III inh -15.3, SKN-1 inh 17.8 and Yeast Mot1 SUMO -0.2.
`N#C/C(=C\c1c(N(Cc2ccccc2)Cc2ccccc2)nc2ccccn2c1=O)C(N)=O` gave sPLA2-III inh -0.7, SKN-1 inh -8.2, Efflux pump mplx 0.1 and Yeast Mot1 SUMO 0.1.
`Nc1ccc2c(c1)OCCOCCOCCOCCOCCO2` gave sPLA2-III inh 5.3, Mot1-301 SUMO -22.7, SKN-1 inh -4.4 and Efflux pump mplx 0.0.
Screening CC(C)NC(=O)NC(=O)COC(=O)CCCSc1nc2ccccc2s1 returned sPLA2-III inh 11.6, Mot1-301 SUMO 504.6*, SKN-1 inh 0.2, Efflux pump mplx 0.0 and Yeast Mot1 SUMO 0.1.
Screening O=C(N/N=C/C(Br)=C/c1ccccc1)c1cccnc1 returned sPLA2-III inh -4.7, Mot1-301 SUMO 500.5*, SKN-1 inh -0.9, Efflux pump mplx 0.0 and Yeast Mot1 SUMO -1.6.
Cc1ccc(CNC(=O)CCCC(=O)c2ccccc2)cc1 was read as sPLA2-III inh 2.4, Mot1-301 SUMO 3.5, SKN-1 inh -24.0 and Efflux pump mplx 0.1.

Screens deposited in PubChem by several laboratories.
